Hits are enriched below; roughly 3% of the tested compounds scored in any of these assays.
ClpP mod = qHTS Assay for Activators of ClpP. ATP-dependent Clp protease proteolytic subunit (Bacillus subtilis (strain 168)), P80244. purified B. subtilis ClpP, FRET peptide cleavage, 20 min. Potency, µM (doses to about 57.5 µM). actives 1.9% (n = 340,000); active = well fitted falling curve with a large enough effect; inconclusive = small, poorly fitted or top-dose-only effect; inactive = no such curve, though single readings can be large or run the other way; note: the source files actives as falling curves though it sought activators and does not explain the sign; nearly all actives have a fitted effect of over 65% in size
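FRET quenching reversal measured ClpP activation: 10 microg/mL B. subtilis ClpP at pH 8 with the FRET-FV decapeptide, read at 430 nm after 320 nm excitation. The 20-min minus 0-min signal was scaled between DMSO/no-enzyme wells and ADEP (5.8 microM final).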
hERG WT inh = KCNH2 (human, wildtype) channel inhibition; Q12809; U2OS, BacMam KCNH2, thallium flux FluxOr; hits give low values; activity change, % at 1.84 µM; actives 0.37% (n = 340,000); AID 720551;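 active = maximum activity change below -70%; inconclusive = maximum activity change between -70% and -50%; inactive = maximum activity change above -50%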
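U2OS cells were transduced with wild-type KCNH2 virus (2.03 x 10^8 / mL) for 4 h at room temperature, then cultured overnight at 37 C. Thallium flux was read with FluxOr dye. Rate constants were normalized to DMSO controls.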
Chronic BCR inh = inhibitors of chronic active B-cell receptor signaling; ABC-DLBCL IkBa-CBG/CBR reporter, luminescence ratio, 4 h; Potency, µM (doses to about 46.1 µM), actives largely listed as inhibitors; actives 0.05% (n = 340,000); AID 493014; active = well fitted inhibition curve with a large enough effect in the signal ratio, with a control signal flat, not every such curve was filed as active; inconclusive = small, poorly fitted or top-dose-only effect, or effect the other way, or a change in a side signal; the % refers to the signal ratio
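Compounds up to 46 uM were incubated four hours with TMD8 cells whose green CBG68 luciferase is fused to IkappaBalpha; red CBR luminescence normalised the signal, and concentration-effect curves were fitted to fusion, red and ratio data.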
LDHA block = blocks human lactate dehydrogenase A; purified LDHA, NADH/diaphorase-resazurin fluorescence; hits give low values; AID 1347041; activity change, % (values are at about 110 or 230 µM); actives 0.15% (n = 480,000); P00338; in the data active = activity change below about -30%; inconclusive = mostly about -25% to -30%
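Enzyme activity of human lactate dehydrogenase 5 (2 nM; 0.06 mM NADH, 0.2 mM pyruvate, 5 min, RT) is measured via a resazurin/diaphorase fluorescence readout of residual NADH.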
ALOX12 inh = blocks human arachidonate 12S-lipoxygenase; P18054; purified 12hLO, xylenol orange hydroperoxide absorbance; Potency, µM (titrated, usually from 108 µM), most hits filed as inhibitors; actives 1.1% (n = 580,000); AID 1671190; active = well fitted inhibition curve with a large enough effect; inconclusive = small, poorly fitted or top-dose-only effect, or another doubt; inactive = no such curve, though single readings can be large or run the other way
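Purified human 12hLO at 150 nM in 25 mM Hepes, 0.01% Triton X-100, pH 7.0, preincubated 15 min at room temperature with compound. Reaction started with 40 uM arachidonic acid, 30 min at room temperature. Hydroperoxide measured by Fe-xylenol orange, 573/405 nm absorbance ratio.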
KCNH2 3.1 inh = KCNH2 3.1 (human) potassium channel inhibition; AID 720553; activity change, % (tested at about 1.8 µM); actives 0.95% (n = 340,000); U2OS KCNH2 3.1, thallium flux FluxOr; hits give low values;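 active = maximum activity change below -70%; inconclusive = maximum activity change from -70% to -50%; inactive = maximum activity change above -50%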;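 note: thallium influx rate constant from kinetic fluorescence after stimulation buffer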
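U2OS cells transduced with KCNH2 3.1 mutant virus (1.77 x 10^8 /mL, 4 h), plated overnight at 37 C, loaded 45 min with FluxOr dye plus Red40 quencher. Thallium flux rate constant from kinetic reads after stimulation buffer, normalised to controls.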
A number is an active result; 0 = inactive; ? = inconclusive; - = no result given; ! = not active in a repeat; [ ] = dose if it differs, or a comment.

SMILES	ClpP mod	hERG WT inh	Chronic BCR inh	LDHA block	ALOX12 inh	KCNH2 3.1 inh
CCCOC(=S)N/C(=N\S(=O)(=O)c1ccccc1)c1ccccc1	0	0	0	0	35.5µM	0
Cc1cccc(N/N=C/c2ccc(F)c(F)c2)c1	-	-	-	0	5.62µM	-
O=C(CSc1nnc(-c2cccnc2)n1CCN1CCCCC1)Nc1cccc(Cl)c1	16µM	0	0	0	0	-87
Cc1ccccc1-n1cc[nH]c1=S	-	0	0	0	?	0
CN(CC1CCN(CCc2cccc(C(F)(F)F)c2)CC1)C(=O)c1ccc(F)cc1	-	?	0	0	0	-79
O=C(CCN1C(=O)C2C3C=CC(C3)C2C1=O)N1CCN(c2ccccn2)CC1 (centres undefined)	16µM	0	0	0	0	0
CC(C)n1ncc2c(C(=O)NCCc3ccc(F)cc3)cc(C3CC3)nc21	32µM	0	0	0	0	0
CC(=O)N1CCN(C(C(=O)O)c2c[nH]c3ccc(NC(=O)c4ccccc4)cc23)CC1 (centres undefined)	-	-	-	0	0	-
COCC(=O)N(Cc1cc2cc(OC)ccc2[nH]c1=O)c1ccc(C)cc1	25µM	0	0	0	0	0
CNC(=O)[C@@H]1CN(C(=O)Cc2ccsc2)C[C@H]1c1n[nH]c(C)n1	-	-	-	-	0	-
COc1nc2cc(C)c(C)cc2nc1C(=O)Nc1cccc(Cl)c1	-	-	-	0	?	-
O=C(CSc1nnc(Cc2cccs2)n1-c1ccccc1)Nc1ccc2c(c1)OCCO2	0	0	?	0	0	0
Cc1cc(NC(=O)CSc2nnc(-c3cccnc3)n2C2CC2)no1	-	-	-	0	0	-
O=[N+]([O-])c1ccccc1CN1CCN(Cc2ccc3ccccc3c2)CC1	0	0	0	0	?	-80.4
O=C(NC(=S)NC1CCCCC1)c1ccccc1	0	0	0	0	35µM	0
CCNc1ncnc2sc3c(c12)CCN(Cc1ccco1)C3	-	-	-	-	0	-
O=C(O)c1nn(CCOc2ccccc2)c(=O)c2ccccc12	-	-	-	0	0	-
CC(C)(C)NC(=O)Cn1c(SCC(N)=O)nc2ccccc21	0	0	0	0	0	-89
Cc1ccc(-n2c(Cc3cccs3)nnc2SCC(=O)Nc2ccc(F)c(F)c2)cc1	0	-76.9	?	0	0	0
CCNC(=O)COC(=O)c1ccc(-c2nc3ccccc3s2)s1	0	0	?	0	0	0
O=C(C[n+]1cc2ccccc2c2ccccc21)c1ccccc1	25µM	0	0	0	0	0
N#CC1=C2SCN(c3ccccc3)CN2C(=O)CC1c1ccccc1Cl (centres undefined)	0	0	0	0	?	0
Cc1ccc(CNC(=S)Nc2cc(C(=O)O)ccc2C)cc1	-	0	0	0	?	0
Cc1cccc(CNC(C(=O)O)C(C)C)c1 (centres undefined)	-	-	-	0	?	-
O=C(c1ccc([N+](=O)[O-])o1)N1CCN(c2nc3c(Cl)cccc3s2)CC1	0	0	0	0	0	0
SMILES	ClpP mod	hERG WT inh	Chronic BCR inh	LDHA block	ALOX12 inh	KCNH2 3.1 inh
CC(=O)c1cccc(NC(=O)c2ccc3c(c2)c(C)c(C)n3Cc2ccc(Cl)cc2)c1	0	-	-	0	0	-
Cn1cc(-c2cccc(O)c2)c2nc(COc3ccc(Cl)cc3)cn2c1=O	-	-	-	-	0	-
COCCNc1nnc(SCc2coc(-c3ccccc3)n2)s1	-	-	-	0	?	-
Clc1nc(Nc2ccccc2)nc(Nc2ccccc2)n1	31.6µM	0	?	0	0	0
COc1ccc(-n2nc(C(=O)NCC(=O)NCCCN3CCCCCC3)c3ccccc3c2=O)cc1Cl	0	0	0	0	0	-86
Cc1ccc(C(=O)Nc2ccccc2)cc1S(=O)(=O)Nc1ccc(Br)cc1	0	-	-	0	?	-
CCN(CC)CCOc1ccc2c(c1)C(=O)c1cc(OCCN(CC)CC)ccc1-2	-	-	-	-	22µM!	-
CCc1cc(C(c2ccc(OC)c(OC)c2)N2CCN(CC)CC2)c(NC(=O)c2ccco2)s1 (centres undefined)	-	-	-	0	16µM	-
CS(=O)(=O)c1cccc(C(=O)OCCCC(=O)c2ccccc2)c1	0	0	?	0	0	0
O=C(NN1CCOCC1)c1ccn(COc2ccc(Br)cc2)n1	-	-	-	-33	0	-

Screening results: PubChem BioAssay, National Center for Advancing Translational Sciences (NCATS)
